Source: PubChem (several laboratories)
PfHsp40 rescue = restores yeast growth despite PfHsp40 toxicity. S. cerevisiae expressing PfHsp40, growth rescue, ATP luminescence. growth rescue, % at 12.5 µM. 340,000 tested, 0.68% active. AID 504582; in the data active = growth rescue above about 28%, passing the limit was not always enough;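 also: yeast W303a lacking pdr1 and pdr3 grown in galactose medium; growth measured after three days at 30 °C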
PriA SSB inh = K. pneumoniae PriA-SSBct interaction inhibition | AlphaScreen SSBct-PriA binding, biotinylated peptide | 430,000 tested, 0.6% active | inhibition, % at 33 µM; in the data active = inhibition mostly above about 37%, no sharp cut-off; inactive = mostly below about 20%;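 also: plate controls were negative control peptide for no effect and reference peptide for full effect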
PrP UTR inh = inhibition of PrP 5' UTR reporter expression; inhibition, % (concentration not given with the values); cell-based PrP 5' UTR mRNA reporter, plate reader; 340,000 tested, 0.35% active; in the data active = inhibition above about 52%; also: 0 = median of the neutral control wells
BJeLR lethal = BJeLR cell viability loss. BJeLR (HRASV12) viability, CellTiter-Glo ATP luminescence, 48 h. inhibition, % (no concentration beside the values). 300,000 tested, 0.17% active. AID 1554; in the data active = inhibition above about 50%
PrPC TRFRET = inhibitors of human cell surface prion protein PrPC; P04156; TR-FRET read-out; inhibition, % at 13.8 µM; 370,000 tested, 0.43% active; in the data active = inhibition above about 24%; also: 0% = median of the test wells and 100% = reference compound wells
RecA intein inh = Mtb RecA intein splicing inhibition; cell-free RecA intein splicing, fluorescence; inhibition, % (no concentration beside the values); 290,000 tested, 0.75% active; AID 2221; in the data active = inhibition above about 30%;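 also: 0% = vehicle wells and 100% = reference inhibitor control wells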
* marks the source's active call; other numbers are inactive results; . = no result given; ! = repeats disagree. The list is not random: actives were taken first. Their share in the collection is about 1.9%.

SMILES	PfHsp40 rescue	PriA SSB inh	PrP UTR inh	BJeLR lethal	PrPC TRFRET	RecA intein inh
O=C(CNC(=O)c1ccccc1F)NN=Cc1cc(Br)ccc1OC(=O)/C=C/c1ccco1	.	-8.7	.	.	.	.
Cc1ccc(-n2c(O)c(C=C3C(c4ccccc4)=Nc4ccccc43)c(=O)[nH]c2=O)cc1	.	7.0	.	.	.	.
O=[N+]([O-])c1ccccc1-c1cc(-c2ccccc2O)n[nH]1	48.6*	10.0	-59.2	1.3	-15.3	8.0
Cc1ccc(C(=O)NCCCn2ccnc2)cc1[N+](=O)[O-]	-0.2	-1.5	7.9	7.6	-12.8	-3.7
Cc1cc(C)c(S(=O)(=O)N2CCN(C(=O)c3c(C)nn(-c4ccccc4)c3Cl)CC2)c(C)c1	0.3	44.2*	2.0	.	4.6	.
O=C(Cn1ccn2nc(-c3ccc(F)cc3)cc2c1=O)NCCC1=CCCCC1	.	-4.0	.	.	.	.
O=C(NC(=S)Nc1ccccc1N1CCCC1)c1ccc([N+](=O)[O-])cc1	2.1	69.6*	-3.7	7.3	-12.4	12.2
COC(=O)COc1ccc(C(=O)OC)cc1	0.5	-8.3	-28.2	5.6	5.1	-0.4
CCCN1CCCc2cc(CCNS(=O)(=O)c3ccc(F)cc3F)ccc21	.	78.5*	.	.	.	.
CCOC(=O)c1ccc(NC(=O)CSc2nnc(CNC(=O)c3ccc(S(=O)(=O)N4CCCC4)cc3)n2-c2cc(OC)ccc2OC)cc1	.	-3.0	.	.	.	.
c1ccc(-c2nc(NCC3CCCO3)c3ccccc3n2)nc1 (stereo not drawn)	-0.6	88.9*	-24.1	-8.7	-6.8	-0.5
COc1cc(OC)cc(C(=O)N2CCN(c3nccn3-c3cccc(Cl)c3)CC2)c1	.	40.0*	.	.	.	.
COC(=O)c1sc(-c2ccccc2)cc1NC(=O)c1cccc(C)c1	.	1.0	.	.	.	.
CSc1ccc(CNC(=O)c2snc(C(=O)NC(C)C)c2N)cc1	.	-13.0	.	.	.	.
Brc1ccc(C=Nc2ccc(Nc3ccccc3)cc2)s1	1.6	88.2*	-7.4	-6.2	.	-0.6
C/C(=C\C(=S)Nc1ccccc1)Nc1ccc2ccccc2c1	-2.2	66.5*	-45.5	-7.4	-6.8	12.6
CC(=O)Nc1ccc2nc(NC(=O)c3cccs3)sc2c1	1.0	-5.4	-63.8	13.9	4.9	-1.6
COc1ccc(OC)c(CNc2ccc(F)c(Cl)c2)c1	38.2*	4.1	-14.7	4.2	7.2	11.2
O=C(CSCc1ccco1)Nc1nccs1	.	-12.0	.	.	.	.
c1c2c(cc3sc(N4CCN(c5nc6cc7c(cc6s5)OCCO7)CC4)nc13)OCCO2	.	-1.0	.	.	.	.
S=C(NCCCCc1ccccc1)NCc1ccccc1	54.6*	-33.4	2.1	-1.3	7.3	7.8
O=C(Cc1csc(Nc2ccc(F)cc2)n1)NCc1cccs1	.	1.0	.	.	.	.
CS(=O)(=O)c1ccc(CC(=O)Nc2nnc(-c3ccccc3Cl)o2)cc1	.	-7.0	.	.	.	.
CCOc1ccc(NS(=O)(=O)c2cnc(Cl)c(Cl)c2)cc1	87.7*	-24.0	-19.1	-11.8	-0.7	0.8
COc1ccc(C)cc1NC(=O)CSc1ncc(-c2cccc(Br)c2)o1	.	-24.0	.	.	.	.
SMILES	PfHsp40 rescue	PriA SSB inh	PrP UTR inh	BJeLR lethal	PrPC TRFRET	RecA intein inh
CS(=O)c1ccccc1O (stereo not drawn)	0.1	8.3	4.7	-4.1	3.2	-2.8
CN1c2ccccc2N(C)C1(C)c1ccccc1	1.3	41.9*	-8.8	26.9	0.5	14.8
Cc1cc(CNC(=O)Nc2ccc(F)cc2F)nc(N2CCCC2)n1	.	0.0	.	.	.	.
CC(=O)c1ccccc1OCCOCCOCCOc1ccccc1C(C)=O	1.4	-4.5	7.4	55.3*	-3.4	-2.2
ClCCN(CCCl)c1ccc(C=NNc2ncccn2)cc1	35.3*	4.2	-48.8	.	6.2	.
CCOc1ccc(C(=O)c2cn(Cc3ccc(OC)cc3)c3c(F)cc(F)cc3c2=O)cc1	.	0.0	.	.	.	.
COc1cc(-c2n[nH]c(=S)o2)cc(OC)c1OC	.	-4.0	.	.	.	.
